Shown are actives, neighbours in structure and some others; about 0.96% of the full set was active somewhere.
F-actin modifier: alters cytoskeleton assembly in HUVEC cells. HUVEC TNFa F-actin phalloidin imaging, high content. inhibition, % at 2 µM. hit rate 0.18% among 91,000;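 active = inhibition above the batch mean plus 3 SD and confirmed as a hit by visual image inspection, cut at about 30% in these data, passing the limit was not always enough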
sEH inhibitor: soluble epoxide hydrolase (human) inhibition; AID 707; recombinant human sEH enzymatic activity assay; inhibition, % at 2 µM; hit rate 0.34% among 91,000; P34913; in the data active = inhibition above about 80%
Target sequence (P34913 whole entry, looked up): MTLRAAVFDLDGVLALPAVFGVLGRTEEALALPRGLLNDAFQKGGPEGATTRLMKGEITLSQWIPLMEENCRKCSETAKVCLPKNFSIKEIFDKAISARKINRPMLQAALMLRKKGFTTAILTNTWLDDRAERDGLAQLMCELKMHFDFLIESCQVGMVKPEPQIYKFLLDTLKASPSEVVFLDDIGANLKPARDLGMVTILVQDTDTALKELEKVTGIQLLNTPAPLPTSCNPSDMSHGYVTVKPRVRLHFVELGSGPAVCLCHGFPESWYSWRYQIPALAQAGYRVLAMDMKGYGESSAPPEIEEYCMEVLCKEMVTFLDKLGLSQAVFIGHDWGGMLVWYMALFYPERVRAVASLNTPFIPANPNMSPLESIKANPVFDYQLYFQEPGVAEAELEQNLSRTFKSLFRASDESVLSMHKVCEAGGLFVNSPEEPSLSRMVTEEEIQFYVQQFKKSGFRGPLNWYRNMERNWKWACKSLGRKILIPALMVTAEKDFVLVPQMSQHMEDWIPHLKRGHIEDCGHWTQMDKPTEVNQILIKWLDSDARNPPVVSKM
Phagocyt inh: inhibitors of macrophage phagocytosis | J774A.1 macrophage IgG-bead phagocytosis, imaging | inhibition, % at 5 µM | hit rate 0.07% among 110,000 | AID 1029;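 active = inhibition above the mean of the plate negative controls plus 5 SD, cut at about 13% in these data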;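 also: phagocytic index as fraction of beads internalized from green versus red external bead signal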
E-sel TNF inh: TNF alpha driven E-selectin expression inhibition; HUVEC TNFa-induced E-selectin immunofluorescence, high content; inhibition, % at 2 µM; hit rate 0.71% among 120,000;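 active = inhibition above the batch mean plus 3 SD, and confirmed as a hit on visual image review, cut at about 43% in these data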
sEH activator: activators of human soluble epoxide hydrolase; purified human sEH enzymatic activity, activator screen; activation, % at 2 µM; hit rate 0.04% among 91,000; in the data active = activation above about 37%
sdo1 growth: sdo1-depleted yeast growth rescue. AID 817. z-score at 10 µM. S. cerevisiae sdo1-depleted JHY4D growth rescue, OD600 30 h; hits give high values; pdr5 snq2 efflux-pump mutant strain. hit rate 0.21% among 140,000;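 active = z-score above 3 at both the 24 hr and the 30 hr optical density reads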
Numbers stand for hits; - = inactive; . = no result given; [ ] = dose if it differs, or a comment.

SMILES	F-actin modifier	sEH inhibitor	Phagocyt inh	E-sel TNF inh	sEH activator	sdo1 growth
CN(C)S(=O)(=O)c1ccc(N2CCCC2)c(C(=O)NC(c2ccccc2)c2ccccc2)c1	-	-	-	-	-	-
COc1ccc(S(=O)(=O)N2C3CCC2CC(NC(=O)C2CC2)C3)cc1 (stereo unspecified)	-	-	-	-	-	-
Cc1ccc(NC(=O)Cn2cnc3sc(C(=O)NCCN(C)C)c(C)c3c2=O)cc1Cl	-	-	.	50	-	-
COc1ccc(CCNC(=O)CN2C(=O)c3ccccc3C2=O)cc1	-	-	-	-	-	-
CCOc1ccc(C2N(c3ccc(F)cc3)C(=O)C3CCCN32)cc1OC (stereo unspecified)	-	-	-	-	-	-
CS(=O)(=O)C1=NSC2=NC(=O)/C(=C\c3cccn3-c3ccc(Cl)cc3)C(=N)N21	.	.	-	100	.	-
Cc1ccc(-c2nnc(N3CCN(C(=O)CN4C(=O)c5ccccc5C4=O)CC3)c3ccccc23)cc1	-	-	.	100	-	.
COC(=O)c1ccccc1NC(=S)NC(=O)COc1ccccc1	-	-	-	-	-	-
CCC(C)NC(=O)Nc1ccc2c(c1)N(C)C(=O)c1ccccc1S2 (stereo unspecified)	-	88	-	-	-	-
Cc1ccc(-c2nc3ccc(NS(=O)(=O)c4ccccc4)cc3[nH]2)o1	-	-	143	-	-	-
CC1(C)Cc2noc(N)c2C(C)(C)N1OC(=O)c1ccco1	-	-	.	-	-	-
COc1cc2c(cc1OC)CN(C(=O)CSc1nnc(C)s1)CC2	-	-	-	-	-	-
Cn1c(=O)c2c(nc(SCC(=O)NC34CC5CC(CC(C5)C3)C4)n2C)n(C)c1=O	-	-	-	68	-	-
CC(C)(C)C(=O)OCCNc1nc(-c2ccccc2)nc2ccccc12	.	.	-	.	.	-
Cn1c(=O)c(=O)n(C)c2cc(S(=O)(=O)N3CCc4ccccc43)ccc21	-	.	-	57	.	-
COC(=O)c1ccc(S(=O)(=O)N2C3CCC2CC(NC(=O)NC2CCCCC2)C3)cc1 (stereo unspecified)	-	98	-	-	-	-
COc1ccc(-c2csc3ncnc(Oc4cccc5ccc(C)nc45)c23)cc1	.	.	-	89	.	-
Fc1ccc(NC(=S)NC23CN4CN(CN(C4)C2)C3)cc1	.	.	-	.	.	-
CC(=O)Nc1ccc2c(c1)OCCO2	-	-	.	-	-	-
COc1ccccc1OCC(=O)Nc1cccc(C(=O)N2CCOCC2)c1	-	-	-	-	-	-
CCN(CC)S(=O)(=O)c1cccc(-c2nnc(SC(C)C(=O)NCCC3=CCCCC3)o2)c1 (stereo unspecified)	.	85	.	-	-	-
Cc1c(C(=O)NNC(=S)Nc2cccc(Cl)c2)nnn1-c1ccccc1	.	.	-	.	.	-
COc1ccc(C(CC(=O)NCc2ccccc2)Sc2n[nH]c(-c3ccc(Cl)cc3)n2)cc1 (stereo unspecified)	.	.	-	.	.	-
Cc1cc(/C=C2\SC(=Nc3ccc(F)cc3)NC2=O)c(C)n1-c1ccc(S(N)(=O)=O)cc1	31	-	-	-	-	-
CCOC(=O)c1c(C)[nH]c(C(=O)OCCOc2ccc(Cl)cc2)c1C	.	.	-	.	.	-
SMILES	F-actin modifier	sEH inhibitor	Phagocyt inh	E-sel TNF inh	sEH activator	sdo1 growth
Cc1cccc(-n2c(CCn3nc(C)c([N+](=O)[O-])c3C)n[nH]c2=S)c1	-	-	-	-	-	-
C[C@@H]1NC(=O)c2cc([N+](=O)[O-])cc(I)c2OCC[C@@H](C(N)=O)NC(=O)[C@H](CCC(=O)O)NC1=O	.	.	.	-	.	-
Cc1cc(C)n(C(=O)CNC(=O)CCc2ccccc2)n1	-	-	-	99	-	-
COC(=O)NNC(=O)Cc1cccc2ccccc12	.	.	-	.	.	-
O=C(/C=C/Nc1ccc(F)cc1F)c1cccs1	.	.	-	-	.	-
Cc1oc2cc(O)ccc2c(=O)c1-c1ccccc1	.	.	.	-	.	.
COCCCNC(=O)CN1C(=O)c2ccccc2C1=O	-	-	-	66	-	-
COc1ccc(C2C(C(=O)Nc3cccnc3)=C(C)Nc3nc(-c4cccs4)nn32)cc1 (stereo unspecified)	-	-	.	100	-	-
Cc1ccc(CCNC(=O)C2CCCN(S(=O)(=O)c3cccc4nsnc34)C2)cc1 (stereo unspecified)	-	83	-	.	-	-
CCOC(=O)CCc1nc2ccccc2[nH]c1=O	-	-	-	63	-	-
Nc1cccc(-n2nncc2-c2ccc(Cl)cc2)c1	-	-	-	65	-	-
Cc1cccc(OCCCC(=O)O)c1	-	-	-	65	-	-
Cc1cc(N2CCC(C)CC2)nc(-n2nc(C)cc2C)n1	40	-	-	-	-	-
COc1ccc(C(CC(=O)NCc2ccccc2)Sc2n[nH]c(-c3ccccc3)n2)cc1 (stereo unspecified)	.	.	-	92	.	-
OCCCc1nc2n(n1)C(c1cccs1)C=C(c1ccc(Br)cc1)N2 (stereo unspecified)	-	-	-	-	-	-
CC1CC1c1ccc(/C=C(\C#N)C(=O)Nc2ccccc2Cl)o1 (stereo unspecified)	.	.	-	-	.	-
NC(=O)NC(c1ccccc1)c1cccc2ccccc12 (stereo unspecified)	-	-	-	-	-	-
O=C(COC(=O)c1cc(-c2ccc(F)cc2)nc2ccccc12)NCC1CCCO1 (stereo unspecified)	.	.	.	-	.	.
Cc1ccc(C(=O)NNC(=O)c2cccc(S(=O)(=O)N3CCN(c4ccccc4)CC3)c2)cc1	.	.	-	.	.	-
Cc1cccc(Oc2nc(CN3CCOCC3)nc3sc4c(c23)CCCC4)c1	.	.	-	.	.	-
Cc1noc(C)c1S(=O)(=O)Nc1ccc(C(=O)NC2CCCCC2C)cc1 (stereo unspecified)	-	-	-	75	-	-
O=C(O)CCc1ccc(-c2cccs2)n1NC(=O)c1ccc(Cl)cc1	-	-	79	-	-	-
C=C1C(=O)C=C2CN(C(=O)c3ccccc3)[C@@](Cc3ccc(F)cc3)(C(=O)OC)[C@@H]12	.	.	.	100	.	-
COc1cc(C(=O)NCC(=O)N/N=C(/C)c2cccs2)cc(OC)c1OC	.	.	-	-	.	-
CCN1c2ccccc2-c2nc3ccccc3n2C1c1cccnc1 (stereo unspecified)	-	-	-	100	-	-
SMILES	F-actin modifier	sEH inhibitor	Phagocyt inh	E-sel TNF inh	sEH activator	sdo1 growth
Cc1ccccc1CS(=O)(=O)c1nnc([C@H](CC(C)C)NC(=O)OC(C)(C)C)o1	-	-	-	99	-	-
CC1(C)Cc2c(sc3nnn(Cc4ccc(Cl)cc4)c(=O)c23)CO1	.	.	38[artifact]	.	.	-
CC1=C(C(=O)OCC(C)C)C(c2ccc(F)cc2)NC(=O)N1 (stereo unspecified)	-	.	-	.	.	-
CCOC(=O)c1c(C)[nH]c(C(=O)OCCOc2ccccc2C)c1C	.	.	-	67	.	-
O=C(OCn1ncc(Cl)c(Cl)c1=O)c1ccc(F)cc1	-	-	.	100	-	-
CCOc1ccccc1C(=O)NCCC(=O)O	100	-	-	-	-	-
CCC(C)c1ccc(NC(=O)C2CCN(c3ncccn3)CC2)cc1 (stereo unspecified)	-	99	.	-	-	-
COC(=O)[C@@]1(Cc2ccc(OC)cc2)[C@@H]2C(=CC(=O)[C@H]2CC(=O)C(=O)N(C)C)CN1C(=O)c1ccccc1	.	.	.	-	.	-
CN(C)c1ccc(NC(=S)NC(=O)/C=C/c2ccc(Cl)cc2)cc1	-	-	-	87	-	-

Screening results deposited in PubChem BioAssay by several laboratories.
